Measured values: PubChem BioAssay (Tox21)
Records with an inconclusive call do not appear. Activity calls are given as the source filed them. Unless noted, the call rests on the fitted dose curve; in most records, active means well fitted curve in the direction sought with a large enough effect in the repeat runs; inconclusive means weak or mixed curves; inactive means no such curve, though single readings can be large; an effect the other way counts as inactive or inconclusive.

Tests used:
[1] = qHTS assay for small molecules that induce genotoxicity in human embryonic kidney cells expressing luciferase-tagged ATAD5 (AID 651632); further: nearly all actives have a fitted effect of over 15% in size
How it was run: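 Luminescent reporter readout, HEK293T ATAD5-luc line: 16 hr drug exposure (37C, 5% CO2) followed by Amplite, 30 min RT.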

[2] = qHTS assay for small molecule agonists of the p53 signaling pathway - cell viability (AID 651633; calls by dose curve;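 further: p53RE-bla HCT reporter cells with a stable beta-lactamase p53 reporter; series mostly up to about 83 µM; nearly all actives have a fitted effect of over 30% in size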)
How it was run: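 p53RE-bla cells, seeded at 4,000 per well and rested 5 h at 37 C/5% CO2, received compounds in DMSO for 16 h at 37 C. CellTiter-Glo was then added, and luminescence was read after 30 min at room temperature to gauge cytotoxicity.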

[3] = qHTS assay for small molecules that induce genotoxicity in human embryonic kidney cells expressing luciferase-tagged ATAD5 - cell viability (AID 651634; calls by dose curve; further: nearly all actives have a fitted effect of over 25% in size)
How it was run: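 Viability read: CellTiter-Fluor fluorescence, 30 min at 37C. Cells: HEK293T, luciferase-tagged ATAD5. Exposure: 15.5 hr, 37C, 5% CO2, compound or DMSO vehicle.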

[4] = qHTS assay for small molecule disruptors of the mitochondrial membrane potential (AID 720635)
How it was run: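 HepG2 cells (2,000/well) attached overnight at 37C, then took compound for 1 hr at 37C, 5% CO2. Mito-MPS dye was added for 30 min; fluorescence was read at 490/535 nm (monomers) and 540/590 nm (aggregates).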

[5] = qHTS assay to test for compound auto fluorescence at 590 nm (red) in HepG2 cells (AID 720674)
How it was run: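 Intrinsic compound fluorescence in the red window (Ex/Em 540/590 nm) is measured in attached HepG2 cells exposed for 1 hr, DMSO vehicle as baseline, benchmarked to Rose Bengal sodium.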

[6] = qHTS assay to test for compound auto fluorescence at 535 nm (green) in HepG2 cells (AID 720675)
[7] = qHTS assay to test for compound auto fluorescence at 460 nm (blue) in HEK293 cells (AID 720678)
How it was run: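 HEK293 cells (2,000/well, medium with 10% dialyzed FBS) attached 4-5 hr, then exposed to compound overnight at 37C, 5% CO2. Blue fluorescence read at 405/460 nm, with triamterene as reference fluorophore.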

[8] = qHTS assay to test for compound auto fluorescence at 590 nm (red) in HEK293 cells (AID 720679)
How it was run: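 HEK293 cells (2,000/well, 10% dialyzed FBS) attached 4-5 hr, then dosed with compound or DMSO and incubated overnight at 37C, 5% CO2. Red fluorescence read at 540/590 nm, Rose Bengal sodium as reference fluorophore.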

[9] = qHTS assay to test for compound auto fluorescence at 535 nm (green) in HEK293 cells (AID 720680)
[10] = qHTS assay to test for compound auto fluorescence at 535 nm (green) in HEK293 cell free culture (AID 720682)
How it was run: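 Intrinsic compound fluorescence is measured in culture medium containing 10% FBS, with excitation at 485 nm and detection at 535 nm, referenced to fluorescein.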

[11] = qHTS assay to test for compound auto fluorescence at 590 nm (red) in HEK293 cell free culture (AID 720683)
How it was run: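 Tox21 10K library compounds were pinned into cell-free DMEM with 10% FBS and fluorescence was read at excitation 540 nm. Activity is expressed as Rose Bengal sodium equivalency.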

[12] = qHTS assay to test for compound auto fluorescence at 460 nm (blue) in HepG2 cell free culture (AID 720685)
How it was run: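 Compound (23 nL) or DMSO pinned into cell-free MEM with 10% FBS; blue fluorescence read at 405/460 nm excitation/emission, expressed as auto-fluorescence equivalency to triamterene.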

[13] = qHTS assay to test for compound auto fluorescence at 535 nm (green) in HepG2 cell free culture (AID 720686)
[14] = qHTS assay to test for compound auto fluorescence at 460 nm (blue) in HepG2 cells (AID 720687)
How it was run: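 Cells (2,000/well in MEM with 10% FBS) attached overnight at 37 C, then were exposed to compound or DMSO for 1 hr at 37 C, 5% CO2. Fluorescence read at Ex/Em 405/460 nm, expressed as triamterene-equivalent signal.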

[15] = biological target: Glucocorticoid receptor (Homo sapiens) (UniProt P04150); test: qHTS assay to identify small molecule agonists of the glucocorticoid receptor (GR) signaling pathway (AID 720691; active means well fitted activation curve with a large enough effect in the signal ratio in the repeat runs, not every such curve was filed as active; the % refers to the signal ratio)
Glucocorticoid receptor (Homo sapiens), sequence (P04150 whole entry, looked up): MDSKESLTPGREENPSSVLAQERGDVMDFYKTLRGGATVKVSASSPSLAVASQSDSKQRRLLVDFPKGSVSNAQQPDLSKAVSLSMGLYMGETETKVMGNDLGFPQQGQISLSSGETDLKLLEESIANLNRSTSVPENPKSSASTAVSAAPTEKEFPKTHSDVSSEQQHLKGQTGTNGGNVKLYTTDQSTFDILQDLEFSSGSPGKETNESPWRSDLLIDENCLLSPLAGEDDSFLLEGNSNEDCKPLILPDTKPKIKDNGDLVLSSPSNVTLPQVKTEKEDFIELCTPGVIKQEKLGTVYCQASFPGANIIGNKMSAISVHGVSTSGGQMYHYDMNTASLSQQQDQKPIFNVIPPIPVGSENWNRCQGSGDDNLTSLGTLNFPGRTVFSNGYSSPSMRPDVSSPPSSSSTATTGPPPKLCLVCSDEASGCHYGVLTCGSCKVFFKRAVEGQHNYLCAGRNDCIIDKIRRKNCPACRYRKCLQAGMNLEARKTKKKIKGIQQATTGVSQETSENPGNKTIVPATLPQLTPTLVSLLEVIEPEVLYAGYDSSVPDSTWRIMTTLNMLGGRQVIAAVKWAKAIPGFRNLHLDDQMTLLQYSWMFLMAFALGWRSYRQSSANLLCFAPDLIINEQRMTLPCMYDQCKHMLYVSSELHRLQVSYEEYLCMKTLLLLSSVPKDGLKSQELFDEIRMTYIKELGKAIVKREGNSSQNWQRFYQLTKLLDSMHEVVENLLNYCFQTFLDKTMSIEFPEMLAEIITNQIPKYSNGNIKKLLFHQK
How it was run: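 qHTS in GR-bla HeLa cells: 4 h settling at 37 C/5% CO2, 18 h compound incubation at 37 C, 2 h LiveBLAzer B/G FRET substrate at room temperature, fluorescence intensity measured.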

[16] = qHTS assay for small molecule disruptors of the mitochondrial membrane potential - cell viability (AID 720634; calls by dose curve;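 further: human HepG2 liver cancer cells; series mostly up to about 83 µM; nearly all actives have a fitted effect of over 20% in size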)
How it was run: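 HepG2, 1 hr compound, 37 C. ATP luminescence via CellTiter-Glo, 30 min RT, same well as m-MPI.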

[17] = qHTS assay to test for compound auto fluorescence at 460 nm (blue) in HEK293 cell free culture (AID 720681)
How it was run: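 Test compounds were pinned into cell-free culture medium (DMEM with 10% FBS) and fluorescence was read directly at Ex/Em 405/460 nm. Signals were expressed as fluorescence equivalents of triamterene, with DMSO vehicle as control.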

[18] = qHTS assay to test for compound auto fluorescence at 590 nm (red) in HepG2 cell free culture (AID 720684)
How it was run: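 Red fluorescence (540 nm excitation, 590 nm emission) was measured after compound transfer into cell-free MEM supplemented with 10% FBS. Values are equivalencies against Rose Bengal sodium.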

[19] = biological target: Glucocorticoid receptor (Homo sapiens) (UniProt P04150); test: qHTS assay to identify small molecule antagonists of the glucocorticoid receptor (GR) signaling pathway (AID 720692; active means well fitted inhibition curve with a large enough effect in the signal ratio in the repeat runs, not every such curve was filed as active; the % refers to the signal ratio)
How it was run: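 Inhibition of glucocorticoid signalling is measured in HeLa cells with a GRE-controlled beta-lactamase reporter; cells are co-treated with compound and 5 nM dexamethasone (final) for 18 h before FRET substrate readout.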
On the % scale 0 is the no-effect control and ±100 the full control effect.

C=CCOC(=O)c1ccc(C(=O)OCC=C)c(C(=O)OCC=C)c1
inactive: outcome [1] | outcome [2] | Potency [3] | Potency [4] | outcome [5] | outcome [6] | outcome [7] | outcome [8] | outcome [9] | outcome [10] | outcome [11] | outcome [12] | outcome [13] | outcome [14] | Potency [15]

Cc1nc2ccccc2c(=O)o1
inactive: outcome [1] | outcome [2] | Potency [3] | outcome [16] | outcome [5] | outcome [7] | outcome [8] | outcome [9] | outcome [17] | outcome [10] | outcome [11] | outcome [18] | outcome [12] | outcome [13] | outcome [14]

CN(C1CCCCC1)S(=O)(=O)c1ccccc1N
inactive: outcome [1] | outcome [2] | Potency [3] | outcome [16] | outcome [5] | outcome [7] | outcome [8] | outcome [9] | outcome [17] | outcome [10] | outcome [11] | outcome [18] | outcome [12] | outcome [13] | outcome [14]

CC1(N)CCC(C(C)(C)N)CC1 (stereo unspecified)
inactive: outcome [1] | outcome [2] | Potency [3] | Potency [4] | outcome [5] | outcome [6] | outcome [8] | outcome [9] | outcome [17] | outcome [10] | outcome [11] | outcome [18] | outcome [13] | outcome [14] | Potency [15] | outcome [19]

CCCCCCCCCOCC1CO1 (stereo unspecified)
inactive: outcome [1] | outcome [2] | outcome [16] | Potency [4] | outcome [5] | outcome [6] | outcome [7] | outcome [8] | outcome [9] | outcome [17] | outcome [10] | outcome [11] | outcome [18] | outcome [13] | Potency [15]

CC(=O)Nc1ccc(C)cc1
inactive: outcome [1] | outcome [2] | Potency [3] | outcome [16] | outcome [5] | outcome [6] | outcome [7] | outcome [8] | outcome [9] | outcome [10] | outcome [11] | outcome [12] | outcome [13] | outcome [14]

CC(C)COC(=O)COc1ccc(Cl)cc1Cl
inactive: outcome [1] | outcome [2] | Potency [3] | Potency [4] | outcome [5] | outcome [6] | outcome [7] | outcome [8] | outcome [9] | outcome [17] | outcome [10] | outcome [11] | outcome [18] | outcome [13] | outcome [14] | Potency [15] | outcome [19]

CCCOCCOCCOCCO
inactive: outcome [1] | outcome [2] | Potency [3] | outcome [6] | outcome [7] | outcome [8] | outcome [9] | outcome [10] | outcome [11] | outcome [18] | outcome [12] | outcome [13] | outcome [14]

CC(Cl)COP(=O)(OCC(C)Cl)OCC(C)Cl (stereo unspecified)
inactive: outcome [1] | outcome [2] | Potency [3] | outcome [5] | outcome [6] | outcome [8] | outcome [9] | outcome [17] | outcome [10] | outcome [11] | outcome [18] | outcome [12] | outcome [13] | Potency [15] | outcome [19]

O=S(=O)(O)CCO
inactive: outcome [1] | outcome [2] | Potency [3] | outcome [6] | outcome [7] | outcome [8] | outcome [9] | outcome [17] | outcome [10] | outcome [11] | outcome [18] | outcome [12] | outcome [13] | outcome [14] | Potency [15] | outcome [19]

Nc1ccc(S(=O)(=O)Nc2ccccn2)cc1
inactive: outcome [1] | outcome [2] | Potency [3] | Potency [4] | fluorescence, relative to Rose Bengal [5] 0.667% [at 18.6 µM] | fluorescence, % of fluorescein control [6] -0.201% [at 18.6 µM] | fluorescence, % of triamterene [7] -0.296% [at 18.6 µM] | fluorescence, % of fluorescent control [8] 0.278% [at 18.6 µM] | fluorescence, % of fluorescein [9] 0.0233% [at 18.6 µM] | fluorescence, % of fluorescent control [17] -0.0806% [at 18.6 µM] | activity change [10] 0.0547% [at 18.6 µM] | fluorescence, % of fluorescent control [11] 0.101% [at 18.6 µM] | fluorescence, % of Rose Bengal [18] 0.012% [at 18.6 µM] | fluorescence, % of fluorescent control [12] -0.12% [at 18.6 µM] | fluorescence, % of fluorescein control [13] -0.0379% [at 18.6 µM] | fluorescence, % of fluorescent control [14] 0.149% [at 18.6 µM] | Potency [15]

CN=C(NC#N)NCCSCc1csc(N=C(N)N)n1
inactive: outcome [1] | outcome [2] | Potency [3] | outcome [16] | outcome [5] | outcome [6] | outcome [7] | outcome [8] | outcome [9] | outcome [10] | outcome [11] | outcome [18] | outcome [12] | outcome [13] | outcome [14] | Potency [15] | outcome [19]

CCC(C)N (stereo unspecified)
inactive: outcome [1] | outcome [2] | Potency [3] | outcome [16] | outcome [5] | outcome [7] | outcome [8] | outcome [9] | outcome [10] | outcome [11] | outcome [18] | outcome [12] | outcome [13] | outcome [14] | Potency [15]

COC(/C=C(\C)CCC=C(C)C)OC
inactive: outcome [1] | outcome [2] | Potency [3] | outcome [16] | outcome [6] | outcome [7] | outcome [8] | outcome [9] | outcome [17] | outcome [10] | outcome [11] | outcome [18] | outcome [12] | outcome [13] | outcome [14] | Potency [15]

CCCCC(CC)COC(=O)c1ccccc1 (stereo unspecified)
inactive: outcome [1] | outcome [2] | Potency [3] | outcome [6] | outcome [7] | outcome [8] | outcome [9] | outcome [10] | outcome [11] | outcome [18] | outcome [12] | outcome [13] | outcome [14] | Potency [15] | outcome [19]

CC(C)COC(=O)/C=C/c1ccccc1
inactive: outcome [1] | outcome [2] | outcome [16] | Potency [4] | outcome [5] | outcome [6] | outcome [7] | outcome [8] | outcome [9] | outcome [17] | outcome [10] | outcome [11] | outcome [12] | outcome [13] | outcome [14]
